1 sequence from publication PMC7862700, “An all-to-all approach to the identification of sequence-specific readers for epigenetic DNA modifications on cytosine” can be followed below.

What all share (experiment): DAPPL (digital affinity profiling via proximity ligation, sequencing); 10 mM Tris-HCl pH 7.5, 50 mM NaCl, 1 mM DTT, 4% glycerol, room temperature, 30 min; GST-TFs on glutathione beads, 16-mer random dsDNA library, 0.1% formaldehyde crosslink after washing; high values mean tight binding
One assay has as its target T1, FEV (Homo sapiens, UniProt Q99581 1-238).
T1 sequence: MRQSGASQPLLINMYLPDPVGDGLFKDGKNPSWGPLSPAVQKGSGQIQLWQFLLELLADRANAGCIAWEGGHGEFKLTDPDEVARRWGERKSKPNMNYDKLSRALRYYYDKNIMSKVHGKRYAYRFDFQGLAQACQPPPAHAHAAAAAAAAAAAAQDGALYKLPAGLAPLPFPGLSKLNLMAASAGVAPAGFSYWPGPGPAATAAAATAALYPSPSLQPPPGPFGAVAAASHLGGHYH
The following applies: protein: recombinant; tags: N-terminal GST; dsDNA, one strand shown. In a few lines:
(§1)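 Binding signal is each hexamer's read frequency for a factor divided by its frequency in the tag-only sample. The factors were GST-fused human transcription factors from yeast, captured on glutathione beads, DNA-barcoded and pooled with that sample. Pools were incubated with 200 nmole of a random double-stranded 16-mer DNA library in Tris/NaCl/DTT/glycerol buffer at room temperature for 30 min, then washed, crosslinked with 0.1% formaldehyde, proximity-ligated with BsaI/T4 ligase (1 h, 37 °C), PCR-amplified and sequenced on an Illumina NextSeq500.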

For a further assay, the target named is ETV5 (Homo sapiens, UniProt P41161 1-510). The following applies: protein: recombinant; tags: N-terminal GST; dsDNA, one strand shown. In a few lines:
as §1

A further assay concerns the target HSF1 (Homo sapiens, UniProt Q00613 1-529). The following applies: protein: recombinant; tags: N-terminal GST; chain copies: 3; dsDNA, one strand shown. An outline of the steps: as §1
In the next assay the target is T2, SPIC (Homo sapiens, UniProt Q8N5J4 1-248).
T2 sequence: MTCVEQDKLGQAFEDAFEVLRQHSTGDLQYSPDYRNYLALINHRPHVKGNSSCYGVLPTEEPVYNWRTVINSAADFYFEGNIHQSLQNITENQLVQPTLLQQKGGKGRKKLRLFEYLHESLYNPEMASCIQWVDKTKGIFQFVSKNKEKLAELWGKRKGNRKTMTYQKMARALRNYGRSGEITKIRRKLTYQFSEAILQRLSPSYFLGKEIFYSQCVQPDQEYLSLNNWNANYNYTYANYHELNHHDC
The following applies: protein: recombinant; tags: N-terminal GST; dsDNA, one strand shown. In a few lines:
as §1

The target in another assay is ELF4 (Homo sapiens, UniProt Q99607 1-663). Particulars: protein: recombinant; tags: N-terminal GST; dsDNA, one strand shown. An outline of the steps:
as §1

In the next assay the target is T3, ELK4 (Homo sapiens, UniProt P28324-2 1-405).
T3 sequence: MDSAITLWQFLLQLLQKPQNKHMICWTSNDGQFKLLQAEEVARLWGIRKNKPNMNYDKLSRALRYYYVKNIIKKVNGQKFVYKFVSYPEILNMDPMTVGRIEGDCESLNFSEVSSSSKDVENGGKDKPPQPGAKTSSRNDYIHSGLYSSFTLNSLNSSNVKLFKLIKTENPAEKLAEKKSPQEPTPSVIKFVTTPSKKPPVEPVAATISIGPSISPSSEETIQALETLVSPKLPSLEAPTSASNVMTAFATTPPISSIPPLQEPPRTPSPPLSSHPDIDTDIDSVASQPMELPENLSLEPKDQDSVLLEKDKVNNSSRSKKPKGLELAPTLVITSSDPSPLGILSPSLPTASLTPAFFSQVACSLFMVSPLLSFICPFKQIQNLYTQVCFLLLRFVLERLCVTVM
Particulars: protein: recombinant; tags: N-terminal GST; dsDNA, one strand shown. An outline of the steps:
as §1

Another assay concerns the target T4, ETV2 (Homo sapiens, UniProt O00321 1-342).
T4 sequence: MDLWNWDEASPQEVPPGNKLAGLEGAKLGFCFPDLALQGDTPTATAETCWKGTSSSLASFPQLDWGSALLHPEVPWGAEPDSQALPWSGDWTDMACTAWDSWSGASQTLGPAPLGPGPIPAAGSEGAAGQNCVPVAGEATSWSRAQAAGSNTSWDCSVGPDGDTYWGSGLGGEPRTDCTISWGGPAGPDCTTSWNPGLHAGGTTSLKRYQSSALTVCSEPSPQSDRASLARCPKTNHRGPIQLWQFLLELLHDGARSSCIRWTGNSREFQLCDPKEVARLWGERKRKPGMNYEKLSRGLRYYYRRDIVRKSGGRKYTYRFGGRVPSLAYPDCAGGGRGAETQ
The following applies: protein: recombinant; tags: N-terminal GST; dsDNA, one strand shown. In a few lines: as §1

For another assay, the target named is T5, ELF3 (Homo sapiens, UniProt P78545 1-371).
T5 sequence: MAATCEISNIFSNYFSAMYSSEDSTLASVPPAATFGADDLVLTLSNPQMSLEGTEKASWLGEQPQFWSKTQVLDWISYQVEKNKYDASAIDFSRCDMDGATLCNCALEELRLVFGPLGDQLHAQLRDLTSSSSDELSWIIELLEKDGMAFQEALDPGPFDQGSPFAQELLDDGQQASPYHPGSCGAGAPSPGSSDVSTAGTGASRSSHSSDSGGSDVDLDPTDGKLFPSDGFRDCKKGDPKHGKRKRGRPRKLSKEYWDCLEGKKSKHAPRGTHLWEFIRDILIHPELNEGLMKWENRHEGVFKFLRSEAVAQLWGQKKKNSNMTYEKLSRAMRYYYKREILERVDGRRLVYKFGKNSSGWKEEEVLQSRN
The following applies: protein: recombinant; tags: N-terminal GST; dsDNA, one strand shown. In a few lines:
as §1

A further assay has as its target CRX (Homo sapiens, UniProt O43186 1-299). The following applies: protein: recombinant; tags: N-terminal GST; dsDNA, one strand shown. An outline of the steps:
as §1

The next assay concerns the target ETV1 (Homo sapiens, UniProt P50549 1-477). The following applies: protein: recombinant; tags: N-terminal GST; dsDNA, one strand shown. In a few lines: as §1
The next assay concerns the target T6, ERF (Homo sapiens, UniProt P50548 1-548).
T6 sequence: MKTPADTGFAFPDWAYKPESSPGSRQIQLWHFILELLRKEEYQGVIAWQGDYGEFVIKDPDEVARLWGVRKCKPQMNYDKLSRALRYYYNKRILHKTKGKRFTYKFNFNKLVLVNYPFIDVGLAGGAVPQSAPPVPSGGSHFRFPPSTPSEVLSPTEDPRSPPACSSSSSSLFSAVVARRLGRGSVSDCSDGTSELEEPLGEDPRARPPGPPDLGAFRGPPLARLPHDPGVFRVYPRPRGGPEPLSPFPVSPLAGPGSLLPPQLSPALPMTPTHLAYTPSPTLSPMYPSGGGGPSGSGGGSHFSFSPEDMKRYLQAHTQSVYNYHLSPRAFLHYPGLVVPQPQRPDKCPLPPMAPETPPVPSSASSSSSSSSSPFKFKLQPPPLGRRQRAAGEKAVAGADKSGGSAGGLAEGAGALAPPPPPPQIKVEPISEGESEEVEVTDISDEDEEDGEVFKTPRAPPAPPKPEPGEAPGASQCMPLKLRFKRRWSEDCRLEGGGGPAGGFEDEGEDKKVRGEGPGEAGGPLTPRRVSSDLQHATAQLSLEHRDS
The following applies: protein: recombinant; tags: N-terminal GST; dsDNA, one strand shown. In a few lines: as §1

Another assay concerns the target T7, ETV3L (Homo sapiens, UniProt Q6ZN32 1-361).
T7 sequence: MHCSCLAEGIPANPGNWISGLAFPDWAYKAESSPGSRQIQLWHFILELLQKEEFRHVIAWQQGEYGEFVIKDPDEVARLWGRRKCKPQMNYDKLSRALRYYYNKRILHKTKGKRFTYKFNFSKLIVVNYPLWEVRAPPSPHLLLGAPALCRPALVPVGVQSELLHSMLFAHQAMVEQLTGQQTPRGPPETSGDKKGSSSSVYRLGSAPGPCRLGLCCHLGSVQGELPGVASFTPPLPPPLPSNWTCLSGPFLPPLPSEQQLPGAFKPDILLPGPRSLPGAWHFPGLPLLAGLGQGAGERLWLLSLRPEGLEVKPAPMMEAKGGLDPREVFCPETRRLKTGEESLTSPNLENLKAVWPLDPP
Particulars: protein: recombinant; tags: N-terminal GST; dsDNA, one strand shown. In a few lines: as §1

The target in the next assay is T8, ETS2 (Homo sapiens, UniProt P15036 1-469).
T8 sequence: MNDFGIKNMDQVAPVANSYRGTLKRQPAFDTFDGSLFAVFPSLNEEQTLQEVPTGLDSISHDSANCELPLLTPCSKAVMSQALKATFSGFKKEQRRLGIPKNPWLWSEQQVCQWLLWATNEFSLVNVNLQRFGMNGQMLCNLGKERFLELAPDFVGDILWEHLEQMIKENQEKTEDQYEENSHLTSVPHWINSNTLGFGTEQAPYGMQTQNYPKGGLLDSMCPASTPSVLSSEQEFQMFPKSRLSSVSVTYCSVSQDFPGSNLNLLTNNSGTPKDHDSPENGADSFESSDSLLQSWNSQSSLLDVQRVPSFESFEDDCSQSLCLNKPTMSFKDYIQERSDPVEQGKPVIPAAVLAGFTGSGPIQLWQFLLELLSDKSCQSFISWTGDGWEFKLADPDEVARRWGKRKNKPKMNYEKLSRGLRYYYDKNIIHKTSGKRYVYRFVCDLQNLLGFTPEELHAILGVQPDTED
Particulars: protein: recombinant; tags: N-terminal GST; dsDNA, one strand shown. An outline of the steps: as §1

Another assay deals with T9, SPDEF (Homo sapiens, UniProt O95238 1-335).
T9 sequence: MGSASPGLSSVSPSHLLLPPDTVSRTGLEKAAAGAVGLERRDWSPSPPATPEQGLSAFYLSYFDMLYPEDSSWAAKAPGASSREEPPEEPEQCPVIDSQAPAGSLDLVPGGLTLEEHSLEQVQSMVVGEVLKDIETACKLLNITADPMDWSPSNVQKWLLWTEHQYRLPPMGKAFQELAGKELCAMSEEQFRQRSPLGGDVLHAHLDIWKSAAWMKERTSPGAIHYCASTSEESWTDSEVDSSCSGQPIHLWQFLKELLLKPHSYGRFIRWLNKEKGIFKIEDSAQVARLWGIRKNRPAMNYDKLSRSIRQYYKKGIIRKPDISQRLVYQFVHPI
The following applies: protein: recombinant; tags: N-terminal GST; dsDNA, one strand shown. In a few lines:
as §1

In the next assay the target is T10, ETV7 (Homo sapiens, UniProt Q9Y603 1-341).
T10 sequence: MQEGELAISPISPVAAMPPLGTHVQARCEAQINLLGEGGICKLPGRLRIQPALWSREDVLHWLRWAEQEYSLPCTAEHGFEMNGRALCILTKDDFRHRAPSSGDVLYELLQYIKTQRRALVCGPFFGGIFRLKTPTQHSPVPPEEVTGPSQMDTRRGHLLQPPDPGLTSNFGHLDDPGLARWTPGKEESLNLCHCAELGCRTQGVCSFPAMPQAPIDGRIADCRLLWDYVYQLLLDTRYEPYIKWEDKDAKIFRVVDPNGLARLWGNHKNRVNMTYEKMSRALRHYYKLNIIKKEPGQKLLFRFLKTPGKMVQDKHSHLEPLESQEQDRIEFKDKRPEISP
The following applies: protein: recombinant; tags: N-terminal GST; dsDNA, one strand shown. In a few lines: as §1

The target of the next assay is T11, ELF5 (Homo sapiens, UniProt Q9UKW6-2 1-255).
T11 sequence: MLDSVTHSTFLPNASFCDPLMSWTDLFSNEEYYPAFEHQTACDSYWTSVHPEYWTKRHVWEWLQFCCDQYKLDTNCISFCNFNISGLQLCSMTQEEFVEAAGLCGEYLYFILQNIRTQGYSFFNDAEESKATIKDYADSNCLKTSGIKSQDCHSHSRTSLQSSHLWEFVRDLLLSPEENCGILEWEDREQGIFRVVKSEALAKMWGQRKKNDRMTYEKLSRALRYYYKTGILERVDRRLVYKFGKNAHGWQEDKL
The following applies: protein: recombinant; tags: N-terminal GST; dsDNA, one strand shown. An outline of the steps: as §1

A further assay deals with T12, ETV3 (Homo sapiens, UniProt P41162-2 1-143).
T12 sequence: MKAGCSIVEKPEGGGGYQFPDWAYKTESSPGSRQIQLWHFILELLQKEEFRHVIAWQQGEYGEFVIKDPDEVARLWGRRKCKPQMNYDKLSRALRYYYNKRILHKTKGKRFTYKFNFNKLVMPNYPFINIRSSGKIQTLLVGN
Particulars: protein: recombinant; tags: N-terminal GST; dsDNA, one strand shown. In a few lines:
as §1

The next assay addresses ETV6 (Homo sapiens, UniProt P41212 1-452). The following applies: protein: recombinant; tags: N-terminal GST; dsDNA, one strand shown. In a few lines: as §1

Sequence of ELF4 (Q99607 whole entry): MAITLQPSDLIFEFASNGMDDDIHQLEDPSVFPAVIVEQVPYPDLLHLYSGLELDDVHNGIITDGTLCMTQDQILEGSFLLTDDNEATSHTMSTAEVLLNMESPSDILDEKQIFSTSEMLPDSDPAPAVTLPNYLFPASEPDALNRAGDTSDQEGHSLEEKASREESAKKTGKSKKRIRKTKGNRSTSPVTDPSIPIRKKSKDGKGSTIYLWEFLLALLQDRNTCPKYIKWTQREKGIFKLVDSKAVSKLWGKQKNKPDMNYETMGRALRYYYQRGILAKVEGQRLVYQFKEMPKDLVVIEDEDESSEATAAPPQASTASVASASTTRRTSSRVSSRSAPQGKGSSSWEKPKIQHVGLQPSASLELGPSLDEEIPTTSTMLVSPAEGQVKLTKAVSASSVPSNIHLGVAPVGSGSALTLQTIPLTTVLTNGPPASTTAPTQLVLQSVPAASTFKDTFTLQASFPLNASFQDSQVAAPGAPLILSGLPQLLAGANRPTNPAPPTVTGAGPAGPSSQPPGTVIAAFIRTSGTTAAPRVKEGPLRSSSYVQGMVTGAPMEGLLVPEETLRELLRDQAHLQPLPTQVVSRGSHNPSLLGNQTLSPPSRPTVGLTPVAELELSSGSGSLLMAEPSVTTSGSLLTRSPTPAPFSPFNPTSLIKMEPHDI
Sequence of HSF1 (Q00613 whole entry): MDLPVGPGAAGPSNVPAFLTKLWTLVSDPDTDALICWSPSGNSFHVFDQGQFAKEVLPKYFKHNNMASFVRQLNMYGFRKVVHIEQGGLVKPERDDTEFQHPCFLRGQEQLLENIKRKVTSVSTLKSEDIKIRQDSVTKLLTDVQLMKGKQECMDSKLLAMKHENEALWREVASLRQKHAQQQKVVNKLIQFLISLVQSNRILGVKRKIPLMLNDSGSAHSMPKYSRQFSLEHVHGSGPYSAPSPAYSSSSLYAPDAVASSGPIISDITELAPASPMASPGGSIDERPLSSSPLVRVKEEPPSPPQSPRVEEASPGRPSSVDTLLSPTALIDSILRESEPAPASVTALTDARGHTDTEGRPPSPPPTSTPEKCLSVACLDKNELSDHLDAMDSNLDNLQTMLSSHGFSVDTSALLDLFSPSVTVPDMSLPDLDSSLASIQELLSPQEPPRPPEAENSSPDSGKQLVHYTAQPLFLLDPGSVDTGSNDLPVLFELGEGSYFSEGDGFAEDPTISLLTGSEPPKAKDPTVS
Sequence of ETV5 (P41161 whole entry): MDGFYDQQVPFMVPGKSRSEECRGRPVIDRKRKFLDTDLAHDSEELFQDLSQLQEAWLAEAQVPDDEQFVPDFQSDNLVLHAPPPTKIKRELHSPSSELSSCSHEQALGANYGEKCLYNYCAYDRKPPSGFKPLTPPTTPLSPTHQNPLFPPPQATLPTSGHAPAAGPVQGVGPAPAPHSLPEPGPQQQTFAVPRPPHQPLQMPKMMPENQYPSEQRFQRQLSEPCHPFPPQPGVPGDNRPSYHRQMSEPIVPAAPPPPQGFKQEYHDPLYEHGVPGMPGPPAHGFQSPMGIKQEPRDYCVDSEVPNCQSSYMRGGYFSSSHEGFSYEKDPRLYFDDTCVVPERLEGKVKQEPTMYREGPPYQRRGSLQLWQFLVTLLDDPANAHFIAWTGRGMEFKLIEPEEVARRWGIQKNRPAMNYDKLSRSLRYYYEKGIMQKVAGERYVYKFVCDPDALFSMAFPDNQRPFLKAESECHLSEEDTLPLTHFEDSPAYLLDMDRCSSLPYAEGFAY
Sequence of CRX (O43186 whole entry): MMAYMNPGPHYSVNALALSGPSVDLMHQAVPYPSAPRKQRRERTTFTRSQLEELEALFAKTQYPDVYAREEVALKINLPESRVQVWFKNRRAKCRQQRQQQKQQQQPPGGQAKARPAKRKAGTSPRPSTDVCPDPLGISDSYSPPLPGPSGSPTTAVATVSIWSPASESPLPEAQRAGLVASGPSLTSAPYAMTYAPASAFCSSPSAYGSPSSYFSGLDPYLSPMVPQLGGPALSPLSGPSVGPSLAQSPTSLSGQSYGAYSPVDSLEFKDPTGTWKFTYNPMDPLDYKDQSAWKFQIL
Sequence of ETV6 (P41212 whole entry): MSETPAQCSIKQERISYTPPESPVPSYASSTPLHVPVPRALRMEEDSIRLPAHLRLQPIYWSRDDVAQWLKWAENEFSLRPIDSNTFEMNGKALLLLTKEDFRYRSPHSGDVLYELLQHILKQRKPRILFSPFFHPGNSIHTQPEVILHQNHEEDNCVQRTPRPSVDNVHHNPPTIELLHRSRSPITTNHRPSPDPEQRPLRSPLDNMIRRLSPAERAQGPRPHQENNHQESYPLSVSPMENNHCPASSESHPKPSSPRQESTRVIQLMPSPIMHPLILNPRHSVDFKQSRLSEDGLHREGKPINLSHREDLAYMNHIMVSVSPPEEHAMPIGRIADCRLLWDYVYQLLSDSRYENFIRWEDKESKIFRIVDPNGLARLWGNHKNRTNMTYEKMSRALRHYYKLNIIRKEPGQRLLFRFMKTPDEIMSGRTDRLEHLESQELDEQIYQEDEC
Sequence of ETV1 (P50549 whole entry): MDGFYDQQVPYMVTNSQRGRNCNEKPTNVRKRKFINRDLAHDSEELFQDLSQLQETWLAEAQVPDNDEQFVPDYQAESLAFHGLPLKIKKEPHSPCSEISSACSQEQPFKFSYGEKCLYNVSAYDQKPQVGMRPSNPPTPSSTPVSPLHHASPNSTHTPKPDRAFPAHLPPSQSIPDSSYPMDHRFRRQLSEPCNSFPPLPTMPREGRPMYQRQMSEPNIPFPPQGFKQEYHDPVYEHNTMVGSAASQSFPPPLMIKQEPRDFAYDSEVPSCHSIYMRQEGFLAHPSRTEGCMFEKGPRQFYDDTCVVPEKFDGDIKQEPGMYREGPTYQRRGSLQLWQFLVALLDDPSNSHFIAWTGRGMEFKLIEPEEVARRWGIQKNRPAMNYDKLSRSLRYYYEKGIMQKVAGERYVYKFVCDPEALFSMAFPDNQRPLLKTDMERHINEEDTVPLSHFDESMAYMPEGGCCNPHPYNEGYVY

On to CTTATT, for which the binding signal was 1.46 fold enrichment (6-mer frequency, TF over GST control) in the assay with FEV; 1.42 fold enrichment (6-mer frequency, TF over GST control) in the assay with ETV5; 1.87 fold enrichment (6-mer frequency, TF over GST control) in the assay with HSF1; 1.62 fold enrichment (6-mer frequency, TF over GST control) in the assay with SPIC; 1.43 fold enrichment (6-mer frequency, TF over GST control) with ELF4; 1.49 fold enrichment (6-mer frequency, TF over GST control) in the assay with ELK4. The binding signal with ETV2 was 1.5 fold enrichment (6-mer frequency, TF over GST control); with ELF3 it was 1.51 fold enrichment (6-mer frequency, TF over GST control); with CRX, 2.55 fold enrichment (6-mer frequency, TF over GST control); with ETV1 it was 1.52 fold enrichment (6-mer frequency, TF over GST control); with ERF it was 1.44 fold enrichment (6-mer frequency, TF over GST control); with ETV3L it was 1.5 fold enrichment (6-mer frequency, TF over GST control). For the same sequence, the binding signal with ETS2 was 1.51 fold enrichment (6-mer frequency, TF over GST control); in the assay with SPDEF, 1.54 fold enrichment (6-mer frequency, TF over GST control); in the assay with ETV7, 1.43 fold enrichment (6-mer frequency, TF over GST control); with ELF5, 1.42 fold enrichment (6-mer frequency, TF over GST control); in the assay with ETV3, 1.31 fold enrichment (6-mer frequency, TF over GST control); with ETV6 it was 1.48 fold enrichment (6-mer frequency, TF over GST control).
